Screens (PubChem BioAssay)
Pf Dd2 inh – inhibitors of Plasmodium falciparum Dd2 growth | activity change, % at 10 µM | 94,000 compounds, 2.3% hits | AID 1159554 | P. falciparum Dd2 growth, SYBR Green, 72 h; stronger effect = lower value; in the data active = activity change below about -80%; inconclusive = no clear call, values can overlap the other calls
T cruzi growth-1 – blocks T. cruzi growth in NIH3T3 culture; 77,000 compounds, 5.9% hits; T. cruzi beta-gal in NIH3T3, GalScreen luminescence, 90 h; AID 624255; inhibition, % at 8.34 µM;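 active = mean inhibition above about 93%, with at least 55% of replicates each passing it, limit read from the data, passing the limit was not always enough; inconclusive = only one of those two conditions holds; inactive = neither condition holds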
C diff growth – blocks growth of Clostridium difficile | Clostridium difficile clinical isolate growth, OD600, 24 h; stronger effect = lower value | growth activity, negative = inhibition, % at 16 µg/mL (by protocol) | 86,000 compounds, 0.25% hits;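 active = mean growth activity at or below -80% and every replicate also at or below -80%; inconclusive = mean at or below -80% but some replicate above -80%; inactive = mean growth activity above -80%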
T cruzi growth-2 – blocks T. cruzi growth in NIH3T3 host cells; 5,600 compounds, 72% hits; AID 651739; T. cruzi beta-gal in NIH3T3, GalScreen luminescence, 90 h; shares compounds with T cruzi growth-1; inhibition, % at 8.35 µM;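 active = mean replicate inhibition above about 95% and at least 55% of replicates individually reaching it, limit read from the data; inconclusive = only one of the two criteria is met; inactive = neither criterion is met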
T cruzi growth-3 – blocks T. cruzi growth in NIH3T3 host cells; T. cruzi beta-gal in NIH3T3, GalScreen luminescence, 90 h; shares compounds with T cruzi growth-1; AID 651740; inhibition, % at 2.09 µM; 5,600 compounds, 21% hits;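 active = mean inhibition above about 95%, with at least 55% of replicates also reaching it, limit read from the data; inconclusive = meets just one of the two conditions; inactive = meets neither condition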
NIH3T3 tox – cytotoxicity in mouse NIH/3T3 fibroblasts. shares compounds with T cruzi growth-1. 5,600 compounds, 14% hits. NIH/3T3 viability, CellTiter-Glo ATP luminescence, 90 h. cytotoxicity (signal decrease), % at 8.35 µM;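 active = mean signal decrease across replicates above about 35% based on untreated-well scatter, with enough replicates individually passing, limit read from the data; inconclusive = no rule stated though some were filed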
NIH3T3 tox 2 – NIH/3T3 (mouse) viability loss; shares compounds with T cruzi growth-1; inhibition, % at 24.9 µM; NIH/3T3 viability, CellTiter-Glo ATP luminescence, 90 h; 5,600 compounds, 56% hits;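 active = mean loss of cell viability signal at or above a set limit, and enough replicates individually reaching it; inconclusive = meets only the mean limit or only the replicate share; inactive = meets neither condition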
Of the large screens only hits and unclear results are named; the others gave an inactive call (follow-up assays come after a bar, where shown). Only some compounds are listed: those with a hit (about 6.7% of all), similar ones and a draw of the others.

CC(C)c1cn(CC[C@@H]2CC[C@H](NS(=O)(=O)c3ccc(Cl)cc3)[C@H](CO)O2)nn1	none
C[C@@H]1CCCCO[C@@H](CN(C)Cc2ccc(Cl)c(Cl)c2)[C@@H](C)CN([C@H](C)CO)C(=O)c2cc(NC(=O)Nc3ccc(F)cc3)ccc2O1	T cruzi growth-1 109 (no result: C diff growth) | T cruzi growth-2 101 | T cruzi growth-3 109 | NIH3T3 tox inactive | NIH3T3 tox 2 inactive
C/C=C/c1cnc2c(c1)C(=O)N([C@H](C)CO)C[C@@H](C)[C@H](CN(C)S(=O)(=O)c1cn(C)cn1)O2	none (no result: T cruzi growth-1)
O=C(C[C@@H]1CC[C@@H]2[C@H](COC[C@@H](O)CN2CC2CC2)O1)NCC1CC1	none
C[C@H](CO)N1C[C@H](C)[C@H](CN(C)C(=O)Nc2ccc(C(F)(F)F)cc2)OCCCC[C@H](C)Oc2ccc(NC(=O)NC3CCCCC3)cc2C1=O	T cruzi growth-1 122 | T cruzi growth-2 inconclusive | T cruzi growth-3 106 | NIH3T3 tox inactive | NIH3T3 tox 2 inactive
CC(C)CC#Cc1ccc2c(c1)O[C@H](CN(C)C(=O)NC1CCCC1)[C@@H](C)CN([C@H](C)CO)S2(=O)=O	none
CC(C)OC(=O)N(C)C[C@H]1OCc2ccccc2-c2ccccc2C(=O)N([C@H](C)CO)C[C@H]1C	none
CCCC#Cc1ccc2c(c1)O[C@@H](CN(C)Cc1ccc3c(c1)OCO3)[C@H](C)CN([C@H](C)CO)S2(=O)=O	T cruzi growth-1 101 (no result: Pf Dd2 inh) | T cruzi growth-2 inconclusive | T cruzi growth-3 104 | NIH3T3 tox 59 | NIH3T3 tox 2 103
C[C@@H]1CN([C@H](C)CO)C(=O)Cc2cc(NS(=O)(=O)c3ccc(Cl)cc3)ccc2O[C@H]1CN(C)CC1CCCCC1	T cruzi growth-1 106 | T cruzi growth-2 96 | T cruzi growth-3 inconclusive | NIH3T3 tox inactive | NIH3T3 tox 2 106
OC[C@H]1[C@H](c2ccc(-c3cccc(F)c3)cc2)[C@H]2CN(CCC(F)(F)F)CCCCN21	none
COc1ccc(-c2ccc3c(c2)[C@H]2[C@H](CCN2C(=O)C2CC2)[C@@H](CO)N3C)cc1	none
CCC(=O)N(C)C[C@H]1Oc2cc(-c3ccc(F)cc3)ccc2S(=O)(=O)N([C@H](C)CO)C[C@H]1C	none
Cc1ccc(-c2ccc3c(c2)O[C@@H](CN(C)Cc2cccnc2)[C@H](C)CN([C@@H](C)CO)S3(=O)=O)cc1	Pf Dd2 inh -81, T cruzi growth-1 117 | T cruzi growth-2 98 | T cruzi growth-3 96 | NIH3T3 tox 51 | NIH3T3 tox 2 100
C[C@@H]1CN([C@@H](C)CO)C(=O)c2c(c3ccccc3n2C)-c2ccccc2CO[C@H]1CN(C)S(=O)(=O)c1cccc(F)c1	none
C[C@@H]1CN([C@H](C)CO)C(=O)c2cc(NC(=O)Nc3ccccc3)ccc2O[C@H]1CN(C)C(=O)NC1CCCCC1	none (no result: T cruzi growth-1)
C[C@H]1CCCCO[C@@H](CN(C)C(=O)Nc2ccc(C(F)(F)F)cc2)[C@@H](C)CN([C@@H](C)CO)C(=O)c2cc(NC(=O)NC3CCCCC3)ccc2O1	T cruzi growth-1 123 | T cruzi growth-2 101 | T cruzi growth-3 113 | NIH3T3 tox inactive | NIH3T3 tox 2 inactive
CCC(=O)N[C@H]1CC[C@@H](CCn2cc(-c3cccc(OC)c3)nn2)O[C@@H]1CO	none
COc1ccc(S(=O)(=O)Nc2cccc3c2O[C@@H](CN(C)Cc2ccc(C(=O)Nc4ccccc4N)cc2)[C@@H](C)CN([C@H](C)CO)C3=O)cc1	none (no result: T cruzi growth-1)
CS(=O)(=O)N1CCCCN2[C@H](C1)[C@H](c1ccc(C3=CCCC3)cc1)[C@@H]2CO	T cruzi growth-1 inconclusive | T cruzi growth-2 inactive | T cruzi growth-3 inactive | NIH3T3 tox inactive | NIH3T3 tox 2 inactive
C[C@@H]1CN([C@@H](C)CO)C(=O)c2cccc(NC(=O)CCCCCC(=O)Nc3ccccc3N)c2O[C@@H]1CN(C)C	none (no result: T cruzi growth-1)
CCC(=O)N1CCCCN2[C@@H](CO)[C@H](c3ccc(/C=C/c4ccccc4)cc3)[C@@H]2C1	T cruzi growth-1 116 | T cruzi growth-2 106 | T cruzi growth-3 inactive | NIH3T3 tox 43 | NIH3T3 tox 2 105
C[C@H](O)C#Cc1ccc2c(c1)O[C@@H](CN(C)Cc1ccccn1)[C@@H](C)CN([C@H](C)CO)S2(=O)=O	none
COc1ccc(NC(=O)Nc2cccc3c2O[C@@H](CN(C)S(=O)(=O)c2cn(C)cn2)[C@H](C)CN([C@H](C)CO)C3=O)cc1	none
COc1ccc(S(=O)(=O)N2CCCCN3[C@@H](CO)[C@H](c4ccc(C5=CCCC5)cc4)[C@@H]3C2)cc1	T cruzi growth-1 inconclusive | T cruzi growth-2 103.9 | T cruzi growth-3 inactive | NIH3T3 tox inactive | NIH3T3 tox 2 104.3
C[C@H](CO)N1C[C@H](C)[C@@H](CN(C)S(=O)(=O)c2ccc(F)cc2)OCCCC[C@H](C)Oc2ccc(NC(=O)Nc3ccc(F)cc3)cc2C1=O	T cruzi growth-1 100 | T cruzi growth-2 108 | T cruzi growth-3 inactive | NIH3T3 tox inactive | NIH3T3 tox 2 inactive
c1cncc(CN2C[C@@H]3N[C@H](C2)C3c2ccc(-c3cccnc3)cc2)c1 (some centres undefined)	none (no result: T cruzi growth-1)
CO[C@@H]1CC[C@@H]2CCOc3ccc(C#N)cc3C(=O)N(C)CCCC(=O)N(C)C[C@@H]1O2	none (no result: Pf Dd2 inh)
N#C[C@H]1[C@@H](c2ccc(C#CC3CCCCC3)cc2)[C@H](CO)N1S(=O)(=O)c1ccccc1	none
Cc1ccc(-c2ccc3c(c2)O[C@H](CN(C)C(=O)Nc2ccc(F)cc2)[C@H](C)CN([C@@H](C)CO)S3(=O)=O)cc1	T cruzi growth-1 119 | T cruzi growth-2 97 | T cruzi growth-3 inactive | NIH3T3 tox inactive | NIH3T3 tox 2 inactive
O=C(NCC1CC1)[C@H]1[C@H](CO)[C@H]2Cn3c(cccc3=O)[C@H]2N1Cc1cccc(F)c1	none (no result: T cruzi growth-1)
O=C(c1cccc(F)c1)N1CC[C@@H]2[C@H](CO)Nc3ccc(C#Cc4ccc(F)cc4)cc3[C@@H]21	none
CN(C)CC#Cc1ccc([C@H]2[C@H](CO)N3CCCCN(C(=O)Nc4ccc(F)cc4)C[C@@H]23)cc1	none
C/C=C/c1ccc([C@H]2[C@@H](CO)N3CCCCN(C(=O)Nc4ccccc4F)C[C@H]23)cc1	T cruzi growth-1 97 | T cruzi growth-2 100 | T cruzi growth-3 inactive | NIH3T3 tox inactive | NIH3T3 tox 2 70
CC(C)NC(=O)N(C)C[C@H]1Oc2ccc(NS(=O)(=O)c3ccc(F)cc3)cc2CC(=O)N([C@H](C)CO)C[C@@H]1C	T cruzi growth-1 103 | T cruzi growth-2 inactive | T cruzi growth-3 inactive | NIH3T3 tox inactive | NIH3T3 tox 2 inactive
C[C@@H]1CN([C@@H](C)CO)C(=O)c2c(c3ccccc3n2C)-c2ccccc2CO[C@@H]1CN(C)CC1CCCCC1	none (no result: T cruzi growth-1)
